Results filed as inconclusive are left out. The source made the active and inactive calls. How the source made its calls: active means hit-call score of the fitted dose curve at least 0.9, where 1 is the maximum; inconclusive means response in the unintended direction; inactive means score below 0.9.

The record followed here is PubChem BioAssay AID2284082 (EPA ToxCast).

Chain of human Akt2 (PKBbeta) AGC Kinase, AKT2 (gene 208) (P31751 whole entry, looked up): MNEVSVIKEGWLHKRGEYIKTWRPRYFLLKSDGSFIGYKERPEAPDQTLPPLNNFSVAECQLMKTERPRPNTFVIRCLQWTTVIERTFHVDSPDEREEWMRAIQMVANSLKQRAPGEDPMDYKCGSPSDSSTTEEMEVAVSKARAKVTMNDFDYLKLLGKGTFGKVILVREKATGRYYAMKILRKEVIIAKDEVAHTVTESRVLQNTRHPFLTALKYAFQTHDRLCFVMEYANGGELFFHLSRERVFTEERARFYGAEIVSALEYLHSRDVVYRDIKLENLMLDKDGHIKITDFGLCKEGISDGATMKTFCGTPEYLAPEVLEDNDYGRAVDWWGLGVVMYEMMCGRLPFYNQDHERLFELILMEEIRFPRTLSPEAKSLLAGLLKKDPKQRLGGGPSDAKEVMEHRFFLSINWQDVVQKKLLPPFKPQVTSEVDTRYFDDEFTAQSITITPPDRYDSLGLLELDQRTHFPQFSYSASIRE

The assay concerns the target human Akt2 (PKBbeta) AGC Kinase, AKT2 (gene 208) (UniProt P31751). Kind of assay: ERF_FR_ENZ_hAKT2: Eurofins (ERF) Enzymatic Radiometric [Km ATP] KinaseProfiler LeadHunter Assay for human Akt2 (PKBbeta) AGC Kinase. The procedure:
ERF_FR_ENZ_hAKT2 is a biochemical, single-readout assay that uses extracted gene-proteins in a cell-free assay. Measurements were taken 0.5 hour after chemical dosing in a 96-well plate. See Akt2 (PKBbeta) Human AGC Kinase Enzymatic LANCE Assay [Km ATP], Cerep.ERF_FR_ENZ_hAKT2 is an assay component calculated from the ERF_FR_ENZ_hAKT2 assay. It is designed to measure enzyme activity using a type of enzyme reporter as detected by fluorescence intensity with LANCE technology.Data from the assay component ERF_FR_ENZ_hAKT2 was analyzed at the assay endpoint, ERF_FR_ENZ_hAKT2, in the positive analysis fitting direction relative to DMSO as the negative control and baseline of activity. Using a type of enzyme reporter, loss-of-signal activity can be used to understand changes in enzymatic activity as they relate to gene AKT2. To generalize the intended target to other relatable targets, this assay endpoint is annotated to the kinase intended target family, where the subfamily is serine/threonine kinase.
PKBb (h) is incubated with 8 mM MOPS pH 7.0, 0.2 mM EDTA, 30 uM […], 10 mM MgAcetate and [g- 33P]-ATP (specific activity and concentration as required). The reaction is initiated by the addition of the Mg/ATP mix. After incubation for 40 minutes at room temperature, the reaction is stopped by the addition of phosphoric acid to a concentration of 0.5%. […]
Turning to `Oc1ccc(O)cc1`, the compound was classed as inactive.
